Reference: the supplement of paper PMC11732987, “Enantioselective OTUD7B fragment discovery through chemoproteomics screening and high-throughput optimisation” (Communications Chemistry, 2025)

Assays:
Assay in all cases: log2 ratio of Biotin-Ahx-Ub-VS probe labelling (fragment/DMSO); higher = less target engagement (more negative = stronger competition), active = hit call of the paper (q ≤ 0.05, log2 ratio ≤ -1)
Conditions in all cases: compound concentration: 200 uM; treatment time: 3 h
USP19 = biological target: T1, USP19 (UniProt O94966)
T1 sequence (whole entry): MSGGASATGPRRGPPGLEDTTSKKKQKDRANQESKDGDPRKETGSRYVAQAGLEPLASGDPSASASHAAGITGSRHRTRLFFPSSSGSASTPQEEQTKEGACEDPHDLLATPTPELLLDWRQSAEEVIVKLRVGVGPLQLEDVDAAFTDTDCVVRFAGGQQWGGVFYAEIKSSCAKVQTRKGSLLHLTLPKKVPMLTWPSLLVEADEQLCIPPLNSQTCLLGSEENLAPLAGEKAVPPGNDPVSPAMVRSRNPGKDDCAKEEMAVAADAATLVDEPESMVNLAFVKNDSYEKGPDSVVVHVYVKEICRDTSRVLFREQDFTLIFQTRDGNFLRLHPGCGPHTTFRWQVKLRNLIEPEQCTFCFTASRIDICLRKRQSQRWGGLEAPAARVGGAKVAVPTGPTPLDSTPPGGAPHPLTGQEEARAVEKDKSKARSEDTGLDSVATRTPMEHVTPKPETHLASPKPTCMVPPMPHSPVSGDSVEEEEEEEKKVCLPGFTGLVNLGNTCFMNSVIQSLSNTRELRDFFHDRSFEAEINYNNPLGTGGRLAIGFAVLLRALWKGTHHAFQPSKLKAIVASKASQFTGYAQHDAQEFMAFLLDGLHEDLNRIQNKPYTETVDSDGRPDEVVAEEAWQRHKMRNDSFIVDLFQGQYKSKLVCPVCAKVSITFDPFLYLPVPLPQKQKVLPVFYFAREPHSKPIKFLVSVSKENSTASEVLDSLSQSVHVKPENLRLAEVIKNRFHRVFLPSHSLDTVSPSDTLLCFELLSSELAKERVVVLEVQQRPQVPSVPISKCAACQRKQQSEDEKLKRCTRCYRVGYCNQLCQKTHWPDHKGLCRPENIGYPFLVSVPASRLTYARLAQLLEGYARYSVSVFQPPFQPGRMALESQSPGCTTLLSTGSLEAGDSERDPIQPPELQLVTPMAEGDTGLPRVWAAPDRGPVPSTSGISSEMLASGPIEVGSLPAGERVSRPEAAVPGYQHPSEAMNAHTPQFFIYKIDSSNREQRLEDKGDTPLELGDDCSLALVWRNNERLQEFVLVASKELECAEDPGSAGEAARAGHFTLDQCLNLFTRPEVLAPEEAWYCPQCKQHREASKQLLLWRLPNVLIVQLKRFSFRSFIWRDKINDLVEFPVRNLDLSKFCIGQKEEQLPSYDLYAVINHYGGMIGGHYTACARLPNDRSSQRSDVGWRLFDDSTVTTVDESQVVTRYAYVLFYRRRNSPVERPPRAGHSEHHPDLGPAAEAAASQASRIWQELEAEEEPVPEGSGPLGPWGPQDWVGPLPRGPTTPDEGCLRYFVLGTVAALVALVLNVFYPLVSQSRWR
In short: (§1)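 Using Biotin-Ahx-Ub-VS at 0.5 µM final for 1 h, DUBs were labelled in HEK293T lysate (495 µg per sample) that had first been treated in triplicate with fragment at 200 µM or vehicle for 3 h. NeutrAvidin enrichment, LysC and trypsin digestion and diaPASEF LC-MS/MS followed. Spectronaut label-free quantities were global-median-normalised. Values are average log2 fragment/vehicle ratios by unpaired t-test, using proteins with ≥2 unique peptides.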

USP24 = USP24 (UniProt Q9UPU5)
In short: as §1

USP25 = biological target: T2, USP25 (UniProt Q9UHP3)
T2 sequence (whole entry): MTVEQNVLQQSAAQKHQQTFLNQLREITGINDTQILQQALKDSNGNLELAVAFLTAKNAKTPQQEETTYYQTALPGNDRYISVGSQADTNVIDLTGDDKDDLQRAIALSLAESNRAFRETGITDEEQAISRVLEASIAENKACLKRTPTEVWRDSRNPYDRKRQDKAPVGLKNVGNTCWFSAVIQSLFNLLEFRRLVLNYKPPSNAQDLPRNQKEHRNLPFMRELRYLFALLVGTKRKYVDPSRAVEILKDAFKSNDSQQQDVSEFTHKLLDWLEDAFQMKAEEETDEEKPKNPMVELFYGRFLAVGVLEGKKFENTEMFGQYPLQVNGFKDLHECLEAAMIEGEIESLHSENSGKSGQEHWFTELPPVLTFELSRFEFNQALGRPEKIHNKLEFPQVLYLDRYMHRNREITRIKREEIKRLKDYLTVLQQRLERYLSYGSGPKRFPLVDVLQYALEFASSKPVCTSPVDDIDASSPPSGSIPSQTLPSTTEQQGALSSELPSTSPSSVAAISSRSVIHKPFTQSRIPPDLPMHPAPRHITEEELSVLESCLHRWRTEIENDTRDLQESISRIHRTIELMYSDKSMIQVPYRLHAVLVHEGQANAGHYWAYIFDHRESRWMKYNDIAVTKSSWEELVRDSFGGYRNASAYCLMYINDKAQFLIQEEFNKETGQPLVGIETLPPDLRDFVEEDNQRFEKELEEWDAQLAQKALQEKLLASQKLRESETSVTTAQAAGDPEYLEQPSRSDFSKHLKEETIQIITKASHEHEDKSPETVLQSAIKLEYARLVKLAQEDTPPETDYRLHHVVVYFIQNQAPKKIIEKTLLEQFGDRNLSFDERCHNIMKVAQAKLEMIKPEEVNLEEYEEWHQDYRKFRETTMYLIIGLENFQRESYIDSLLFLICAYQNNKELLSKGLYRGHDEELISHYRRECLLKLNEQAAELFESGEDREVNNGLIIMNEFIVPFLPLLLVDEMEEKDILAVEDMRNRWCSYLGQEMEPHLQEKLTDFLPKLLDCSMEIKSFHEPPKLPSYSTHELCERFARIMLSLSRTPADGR
In short: as §1

USP28 = biological target: T3, USP28 (UniProt Q96RU2)
T3 sequence (whole entry): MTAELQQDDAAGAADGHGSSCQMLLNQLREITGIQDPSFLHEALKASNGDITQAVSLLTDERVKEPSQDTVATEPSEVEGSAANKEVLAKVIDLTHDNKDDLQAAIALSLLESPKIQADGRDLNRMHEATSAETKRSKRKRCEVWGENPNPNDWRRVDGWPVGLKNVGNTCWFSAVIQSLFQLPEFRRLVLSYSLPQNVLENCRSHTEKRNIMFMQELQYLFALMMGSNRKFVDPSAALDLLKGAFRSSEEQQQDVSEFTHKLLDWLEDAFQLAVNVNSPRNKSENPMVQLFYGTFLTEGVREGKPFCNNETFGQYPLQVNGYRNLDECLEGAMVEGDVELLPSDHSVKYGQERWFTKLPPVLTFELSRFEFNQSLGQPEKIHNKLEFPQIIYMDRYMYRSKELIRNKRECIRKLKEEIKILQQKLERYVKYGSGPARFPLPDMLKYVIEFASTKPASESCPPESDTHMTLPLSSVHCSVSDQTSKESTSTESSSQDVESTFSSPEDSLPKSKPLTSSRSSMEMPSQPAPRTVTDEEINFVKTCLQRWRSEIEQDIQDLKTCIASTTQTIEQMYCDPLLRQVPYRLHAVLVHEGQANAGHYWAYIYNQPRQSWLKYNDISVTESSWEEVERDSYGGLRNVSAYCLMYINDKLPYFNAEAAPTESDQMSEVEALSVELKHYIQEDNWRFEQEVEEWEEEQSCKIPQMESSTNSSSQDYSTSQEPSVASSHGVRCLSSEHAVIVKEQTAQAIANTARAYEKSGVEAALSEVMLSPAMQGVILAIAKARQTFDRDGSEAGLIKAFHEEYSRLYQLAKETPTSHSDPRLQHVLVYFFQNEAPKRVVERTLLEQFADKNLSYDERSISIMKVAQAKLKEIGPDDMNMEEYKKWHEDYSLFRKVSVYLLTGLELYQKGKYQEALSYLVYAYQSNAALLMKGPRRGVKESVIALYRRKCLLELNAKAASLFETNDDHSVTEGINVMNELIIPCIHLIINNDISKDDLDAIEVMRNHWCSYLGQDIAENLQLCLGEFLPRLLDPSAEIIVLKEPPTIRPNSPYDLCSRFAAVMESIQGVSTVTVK
In short: as §1

Measured: log2 ratio of Biotin-Ahx-Ub-VS probe labelling

Sequence of USP24 (Q9UPU5 whole entry): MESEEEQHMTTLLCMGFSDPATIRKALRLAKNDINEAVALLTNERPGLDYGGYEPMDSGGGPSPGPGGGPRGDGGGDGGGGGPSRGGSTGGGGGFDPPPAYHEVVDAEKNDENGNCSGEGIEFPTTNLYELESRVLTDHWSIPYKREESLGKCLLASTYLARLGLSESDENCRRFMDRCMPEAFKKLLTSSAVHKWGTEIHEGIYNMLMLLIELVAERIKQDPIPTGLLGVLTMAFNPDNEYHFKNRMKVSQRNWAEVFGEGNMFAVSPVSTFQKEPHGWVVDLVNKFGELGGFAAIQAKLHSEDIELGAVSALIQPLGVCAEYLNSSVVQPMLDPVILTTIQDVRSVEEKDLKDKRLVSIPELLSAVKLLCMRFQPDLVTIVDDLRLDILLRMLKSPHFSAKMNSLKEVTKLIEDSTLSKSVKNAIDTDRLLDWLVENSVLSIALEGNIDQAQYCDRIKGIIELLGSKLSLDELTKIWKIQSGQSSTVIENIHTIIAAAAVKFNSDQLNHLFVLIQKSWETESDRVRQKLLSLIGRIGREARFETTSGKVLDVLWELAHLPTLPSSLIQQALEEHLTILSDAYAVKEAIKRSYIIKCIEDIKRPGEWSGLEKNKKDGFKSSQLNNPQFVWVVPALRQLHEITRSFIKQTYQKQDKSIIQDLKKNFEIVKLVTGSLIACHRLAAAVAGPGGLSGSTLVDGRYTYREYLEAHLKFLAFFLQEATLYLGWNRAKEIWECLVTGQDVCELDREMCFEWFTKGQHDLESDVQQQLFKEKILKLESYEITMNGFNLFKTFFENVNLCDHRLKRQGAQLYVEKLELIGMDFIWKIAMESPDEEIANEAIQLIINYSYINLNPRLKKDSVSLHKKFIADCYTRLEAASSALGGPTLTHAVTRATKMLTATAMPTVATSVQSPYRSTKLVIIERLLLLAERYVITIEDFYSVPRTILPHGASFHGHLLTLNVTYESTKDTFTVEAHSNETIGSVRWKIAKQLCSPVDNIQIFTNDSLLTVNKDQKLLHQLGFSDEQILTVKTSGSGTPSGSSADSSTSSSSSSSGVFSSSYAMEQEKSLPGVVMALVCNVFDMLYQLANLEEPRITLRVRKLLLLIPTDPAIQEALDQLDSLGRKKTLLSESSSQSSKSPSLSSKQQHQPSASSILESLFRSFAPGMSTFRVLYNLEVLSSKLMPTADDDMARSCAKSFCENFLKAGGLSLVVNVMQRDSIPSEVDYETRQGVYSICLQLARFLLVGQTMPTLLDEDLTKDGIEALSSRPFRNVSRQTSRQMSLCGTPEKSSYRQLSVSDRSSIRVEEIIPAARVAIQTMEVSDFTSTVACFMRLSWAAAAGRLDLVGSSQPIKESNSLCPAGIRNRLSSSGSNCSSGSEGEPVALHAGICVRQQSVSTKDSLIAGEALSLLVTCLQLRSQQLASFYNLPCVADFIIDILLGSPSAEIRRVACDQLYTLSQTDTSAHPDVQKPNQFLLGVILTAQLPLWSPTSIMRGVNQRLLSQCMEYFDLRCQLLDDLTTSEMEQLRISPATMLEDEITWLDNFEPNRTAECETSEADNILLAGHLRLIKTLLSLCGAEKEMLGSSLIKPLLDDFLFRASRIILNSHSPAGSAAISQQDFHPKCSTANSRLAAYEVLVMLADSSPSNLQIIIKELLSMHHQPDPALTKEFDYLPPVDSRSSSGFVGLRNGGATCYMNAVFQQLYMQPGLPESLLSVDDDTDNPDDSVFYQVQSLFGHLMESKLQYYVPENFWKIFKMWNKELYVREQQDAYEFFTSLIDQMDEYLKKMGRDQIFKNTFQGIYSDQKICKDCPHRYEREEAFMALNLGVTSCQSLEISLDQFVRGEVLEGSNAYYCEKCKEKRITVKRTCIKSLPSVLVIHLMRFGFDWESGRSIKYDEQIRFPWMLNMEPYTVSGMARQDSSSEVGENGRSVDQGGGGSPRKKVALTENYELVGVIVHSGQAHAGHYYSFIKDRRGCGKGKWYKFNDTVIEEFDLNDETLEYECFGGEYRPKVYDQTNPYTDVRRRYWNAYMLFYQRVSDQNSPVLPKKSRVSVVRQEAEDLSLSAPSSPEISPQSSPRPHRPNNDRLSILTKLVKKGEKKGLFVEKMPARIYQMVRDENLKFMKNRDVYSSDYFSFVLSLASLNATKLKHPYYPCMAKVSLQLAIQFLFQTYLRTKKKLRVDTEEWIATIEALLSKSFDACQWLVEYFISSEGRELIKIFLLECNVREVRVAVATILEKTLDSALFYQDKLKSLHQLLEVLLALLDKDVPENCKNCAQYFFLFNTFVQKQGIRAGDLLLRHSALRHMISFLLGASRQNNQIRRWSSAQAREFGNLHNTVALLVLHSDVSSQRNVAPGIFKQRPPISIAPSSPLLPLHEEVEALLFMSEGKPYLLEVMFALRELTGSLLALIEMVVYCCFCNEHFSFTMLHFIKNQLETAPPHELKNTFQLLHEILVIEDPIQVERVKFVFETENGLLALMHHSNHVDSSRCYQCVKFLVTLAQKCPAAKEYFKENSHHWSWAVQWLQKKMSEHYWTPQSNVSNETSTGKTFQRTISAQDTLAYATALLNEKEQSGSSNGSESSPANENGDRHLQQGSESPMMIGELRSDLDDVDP

O=C(CCl)NCc1ccc(N2CCOCC2)nc1
inactive: USP19 -0.163 | USP24 -0.312 | USP25 -0.432 | USP28 -0.485
